Reference: PubChem BioAssay AID1159580 (chemical genetic matrix, 2015)
“And” between values parts separate entries of the source, which are not always exact repeats. Identical values can stand only once. Screen size: about 5,500 compounds; about 2,000 (36%) were called active. Not shown: some 18% with an inconclusive outcome. Cut-off read from the data, not from the text of the source: active = normalized growth mostly below about 0.91 (no sharp cut-off); inconclusive = no clear call, values can overlap the other calls; inactive = mostly above about 0.92. The list shows a part of the results.

Assay: chemical genetic growth profiling, strain panel (AID 1159580);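 note: tested at 20 µM; growth read once vehicle control cultures reached saturation at 30 °C; 1 = growth at the plate median or of vehicle wells; lower values mean less growth of the strain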
Settings: S. cerevisiae deletion strains, growth OD

Measured: normalized growth

N=c1nc(N2CCCCC2)cc(N)n1O
inactive: locus YAL013W, strain DEP1, stronger effect = lower value 0.981 and 0.989 | locus YAL021C, strain ccr4, stronger effect = lower value 0.989 | locus YAL026C, strain drs2, stronger effect = lower value 1 | locus YAL030W, strain snc1, stronger effect = lower value 0.984 | locus YAL040C, strain CLN3, stronger effect = lower value 1.03 | locus YBL061C, strain skt5, stronger effect = lower value 0.977 | locus YBR009C, strain hhf1, stronger effect = lower value 1 | locus YBR021W, strain FUR4, stronger effect = lower value 1.09 | locus YBR023C, strain chs3, stronger effect = lower value 0.985 | locus YBR171W, strain sec66, stronger effect = lower value 0.984 | locus YBR229C, strain ROT2, stronger effect = lower value 0.955 | locus YBR231C, strain swc5, stronger effect = lower value 1 | locus YBR279W, strain paf1, stronger effect = lower value 0.992 | locus YCL011C, strain gbp2, stronger effect = lower value 0.963 | locus YCL016C, strain dcc1, stronger effect = lower value 0.97 | locus YCL029C, strain bik1, stronger effect = lower value 0.99 | locus YCL061C, strain MRC1 (second series), stronger effect = lower value 1 | locus YCL061C, strain MRC1, stronger effect = lower value 0.991 | locus YCL069W, strain vba3, stronger effect = lower value 0.992 | locus YCR088W, strain abp1, stronger effect = lower value 0.989 | locus YDL005C, strain med2, stronger effect = lower value 0.997 | locus YDL035C, strain GPR1, stronger effect = lower value 0.98 | locus YDL040C, strain nat1, stronger effect = lower value 0.992 | locus YDL074C, strain BRE1, stronger effect = lower value 1.02 | locus YDL101C, strain DUN1, stronger effect = lower value 0.988 | locus YDL134C, strain PPH21, stronger effect = lower value 0.975 | locus YDL185W, strain tfp1, stronger effect = lower value 0.978 | locus YDL192W, strain arf1, stronger effect = lower value 0.983 | locus YDR001C, strain nth1, stronger effect = lower value 0.979 | locus YDR069C, strain doa4, stronger effect = lower value 0.996 | locus YDR101C, strain arx1, stronger effect = lower value 1.01 | locus YDR137W, strain rgp1, stronger effect = lower value 0.977 | locus YDR150W, strain NUM1, stronger effect = lower value 0.963 and 1.01 | locus YDR159W, strain sac3, stronger effect = lower value 1.04 | locus YDR162C, strain NBP2, stronger effect = lower value 0.968 | locus YDR195W, strain ref2 0.981 | locus YDR297W, strain sur2, stronger effect = lower value 0.981 | locus YDR318W, strain mcm21, stronger effect = lower value 1 | locus YDR334W, strain swr1, stronger effect = lower value 0.936 | locus YDR335W, strain msn5, stronger effect = lower value 0.979 | locus YDR363W, strain ESC2, stronger effect = lower value 0.979 | locus YDR388W, stronger effect = lower value 0.949 | locus YDR392W, strain spt3, stronger effect = lower value 0.964 | locus YDR502C, strain sam2, stronger effect = lower value 0.959 | locus YEL003W, strain gim4, stronger effect = lower value 0.992 | locus YEL037C, strain rad23, stronger effect = lower value 0.989 | locus YEL061C, strain CIN8 (second series), stronger effect = lower value 0.982 | locus YEL061C, strain CIN8, stronger effect = lower value 0.982 | locus YER002W, strain NOP16, stronger effect = lower value 1.02 | locus YER015W, strain faa2, stronger effect = lower value 0.985 | locus YER016W, strain bim1, stronger effect = lower value 0.998 | locus YER110C, stronger effect = lower value 0.955 | locus YER111C, strain swi4, stronger effect = lower value 0.987 | locus YER155C, strain BEM2 (second series), stronger effect = lower value 1.03 | locus YER155C, strain BEM2, stronger effect = lower value 1.01 | locus YER167W, strain BCK2, stronger effect = lower value 0.989 | locus YFR010W, strain ubp6, stronger effect = lower value 0.982 | locus YGL078C, strain dbp3, stronger effect = lower value 0.985 | locus YGL086W, strain mad1, stronger effect = lower value 0.961 | locus YGL167C, strain pmr1, stronger effect = lower value 0.985 | locus YGL173C, strain kem1, stronger effect = lower value 0.984 | locus YGL227W, strain vid30, stronger effect = lower value 0.996 | locus YGL240W, strain doc1, stronger effect = lower value 1 | locus YGL248W, strain PDE1, stronger effect = lower value 0.981 | locus YGL253W, strain hxk2, stronger effect = lower value 0.96 | locus YGR078C, strain PAC10, stronger effect = lower value 1 and 0.978 | locus YGR135W, strain pre9, stronger effect = lower value 0.99 | locus YGR229C, strain SMI1, stronger effect = lower value 1.01 | locus YGR252W, strain gcn5, stronger effect = lower value 0.867 | locus YHR013C, strain ard1, stronger effect = lower value 0.962 | locus YHR027C, strain rpn1, stronger effect = lower value 0.976 | locus YHR030C, strain SLT2, stronger effect = lower value 0.982 | locus YHR079C, strain IRE1 (second series), stronger effect = lower value 1 | locus YHR079C, strain IRE1, stronger effect = lower value 0.997 | locus YHR094C, strain hxt1, stronger effect = lower value 0.991 | locus YHR129C, strain ARP1, stronger effect = lower value 0.988 | locus YHR142W, strain chs7, stronger effect = lower value 0.971 | locus YHR200W, strain rpn10, stronger effect = lower value 0.993 | locus YIL066C, strain RNR3, stronger effect = lower value 0.975 | locus YIL073C, strain SPO22, stronger effect = lower value 0.94 | locus YIL125W, strain kgd1, stronger effect = lower value 0.985 | locus YIR030C, strain dcg1, stronger effect = lower value 0.982 | locus YJL092W, strain hpr5, stronger effect = lower value 0.988 | locus YJL095W, strain BCK1 (second series), stronger effect = lower value 0.986 | locus YJL095W, strain BCK1, stronger effect = lower value 1.01 and 0.985 | locus YJL115W, strain asf1, stronger effect = lower value 0.966 | locus YJL129C, strain trk1, stronger effect = lower value 1 | locus YJL134W, strain LCB3, stronger effect = lower value 0.978 | locus YJL154C, strain vps35, stronger effect = lower value 0.976 | locus YJL164C, strain tpk1, stronger effect = lower value 0.999 | locus YJL166W, strain qcr8, stronger effect = lower value 0.957 | locus YJL168C, strain set2, stronger effect = lower value 0.995 | locus YJL187C, strain SWE1 (second series), stronger effect = lower value 0.983 | locus YJL187C, strain SWE1, stronger effect = lower value 0.992 | locus YJR043C, strain POL32, stronger effect = lower value 1.02 | locus YJR066W, strain TOR1, stronger effect = lower value 0.932
